Results: PubChem BioAssay AID2314 (National Center for Advancing Translational Sciences (NCATS), 2010)
The whole screen tested about 300,000 compounds, of which about 37,000 (12%) were called active. Rule as the data show it: active = max response mostly above about 13% (no sharp cut-off); inactive = mostly below about 14%. Shown is part of a subset that was picked to be rich in actives.

Assay: Cycloheximide Counterscreen for Small Molecule Inhibitors of Shiga Toxin; also: read at 38.3 µM for the half of the compounds with a filed dose; 0% is about no effect
Details: cell reporter, cycloheximide protein synthesis inhibition counterscreen; stronger effect = higher value

Which max response does the source give for `CCCCC(=O)Nc1ccccc1N1CCN(c2ccc(F)cc2)CC1` here?
The max response was 5.13% (inactive).

With `COc1cccc(CNc2nc3nc4c(c(=O)n3[nH]2)CCC4)c1` as the compound, how does the max response read?
The max response was -3.21% (inactive).

With `COc1ccc(NC(=O)c2c(SC)nsc2SC)cc1` as the compound, how does the max response read?
The max response was -1.45% (inactive).

For `CCOC(=O)CNc1nc(Cl)nc(Nc2ccccc2)n1`, which max response is on record?
Its max response is 45.2% (active).

For `c1ccc(-c2cc(-c3nnc4sc(-c5ccccn5)nn34)[nH]n2)cc1`, which max response is on record?
Its max response is 5.86% (inactive).

With `Cc1cccc(NC(=O)N2CCCCCC2)c1C` as the compound, how does the max response read?
The max response was 8.83% (inactive).

For `C/C(=N\NC(=O)CC(C)C)c1c(C(F)(F)F)[nH]n(-c2nc3ccccc3s2)c1=O`, which max response is on record?
The max response was 35.6% (active).

For `Cc1cc(C(=O)NCCc2ccc(Cl)cc2)c(C)o1`, which max response is on record?
Its max response is 49.4% (active).

With `C/C(=N\NC(=O)C1(C)CC1(Br)Br)c1ccc(C)cc1C` (stereo not drawn) as the compound, how does the max response read?
The max response was 12.6% (inactive).

For `CCOc1ccc(N(C)Cc2cc(=O)oc3ccc(OC)cc23)cc1`, which max response is on record?
The max response was -1.56% (inactive).

Which max response does the source give for `Cc1[nH]c(C)c(S(=O)(=O)N2CCN(c3cccc(C(F)(F)F)c3)CC2)c1C(=O)N1CCCCC1` here?
The max response was 0.664% (inactive).

For `CCOC(=O)c1c(NC(=O)C2CC=CCC2C(=O)O)sc(C)c1CC` (stereo not drawn), which max response is on record?
The max response was -3.33% (inactive).

For `COc1ccc(-c2cn3cccnc3n2)cc1`, which max response is on record?
Its max response is 23.9% (active).

For `CCCCC(=O)Nc1cc(C)c2c(=O)oc3ccccc3c2n1`, which max response is on record?
The max response was 10.7% (inactive).

For `O=C(Nc1sc2c(c1C(=O)O)CCC2)c1ccccc1F`, which max response is on record?
Its max response is -2.19% (inactive).

For `CCCCSCCCNC(=O)C1CCC(CNS(=O)(=O)c2ccc(NC(C)=O)cc2)CC1` (stereo not drawn), which max response is on record?
Its max response is 0.78% (inactive).

Which max response does the source give for `COc1cccc(Nc2nnc(SCC(=O)N3CC(C)OC(C)C3)s2)c1` (stereo not drawn) here?
The max response was 6% (inactive).

With `COc1ccc(C(=O)O)cc1S(=O)(=O)NCc1cccnc1` as the compound, how does the max response read?
The max response was 1.18% (inactive).

With `Cn1c(=O)c2c(nc(N3CCCCCC3)n2CC(=O)c2ccc(Br)cc2)n(C)c1=O` as the compound, how does the max response read?
The max response was 4.19% (inactive).

Which max response does the source give for `O=C(Nc1ccccc1)/C(=C\c1ccco1)NC(=O)c1ccco1` here?
The max response was 25.7% (inactive).

Which max response does the source give for `O=C1CSc2ccc(S(=O)(=O)NCc3ccccc3)cc2N1` here?
The max response was 7.11% (inactive).

With `CCCCOC(=O)Nc1nccs1` as the compound, how does the max response read?
Its max response is 18.8% (inactive).

Which max response does the source give for `COc1ccc(COCCN2CCN(S(=O)(=O)c3ccccc3)CCC2=O)cc1` here?
The max response was -3.54% (inactive).

For `OC(CNCc1ccc(Cl)c(Cl)c1)c1ccccc1` (stereo not drawn), which max response is on record?
Its max response is 9.74% (inactive).

For `O=c1oc(-c2ccco2)nc2sc3c(c12)CCCCC3`, which max response is on record?
The max response was 15% (active).

With `O=C(CSc1nc2ccccc2[nH]1)Nc1nc(-c2ccccc2)c(-c2ccccc2)o1` as the compound, how does the max response read?
The max response was 0.677% (inactive).

For `CCn1c(=S)[nH]c2sc3c(c2c1=O)CCCCC3`, which max response is on record?
The max response was -1.45% (inactive).

For `Cc1cc(C)nc(N/N=C/c2ccc([N+](=O)[O-])o2)n1`, which max response is on record?
The max response was 0.645% (inactive).
